The panel holds about 83,000 compounds, 20% with a hit somewhere; the sample as a whole holds those more often.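 48-hour exposure, single concentration, 96-well plates; percent growth endpoint where 0 means no net growth. Active: below 10.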 Calls of active or inactive are those of the source.

The assay deals with MDA-MB-435 melanoma. Description: NCI-60 one-dose screen, 48 h (100 = growth as untreated, 0 = no growth, -100 = all killed). The following applies: 10 µM unless noted.
For `COc1ccc2nc(NC(=O)c3cc(-c4ccc(F)cc4)n4nc(-c5ccccc5)cc4n3)sc2c1`, the growth was 96.2% (inactive).

For the molecule `COc1cc(/C=C/C(=O)N2CCN(C(=O)/C=C/c3ccccc3)CC2)cc(OC)c1OC`, the growth is 111% (inactive).

As to `O=C1C[C@@H]2/C(=C(O)\C=C\c3ccccc3)C(=O)C=C[C@@H]2O1`, the growth is -31.6% (active).

For the molecule `COc1cc(/C=C/c2nnc(-c3cc(-c4ccccc4)n[nH]3)o2)cc(OC)c1OC`, the growth was 102% (inactive).

Consider `O=[N+]([O-])c1ccc2c(c1)S(=O)c1cc([N+](=O)[O-])ccc1N2`, for which the growth is 106% (inactive).

As to `C/C(=C\CCc1ccoc1)CC/C=C(\C)CCCN1CCC(CO)CC1`, the growth is 44.2% (inactive).

As for `O=C1/C(=C/c2ccc([N+](=O)[O-])o2)Oc2ccc(Cl)cc21`, the growth was -72.8% (active).

For `COc1cc(C2NC(c3ccc(Cl)cc3)C(C)/C(=N/NC(N)=S)C2C)cc(OC)c1OC` (stereo not drawn), the growth is 107% (inactive).

Regarding `CCC(CC)NCCCCCNc1cc(OC)cc2cccnc12`, the growth is 107% (inactive).

Take `CCOc1nc(-c2ccccc2)cc2c(O)c(C(=O)n3nc(C)cc3C)[nH]c(=O)c12`: the growth was 112% (inactive).

For `O=C(/C(=N/O)S(=O)(=O)c1ccccc1)c1cccs1`, the growth is 105% (inactive).

`COc1cc(C2NC(c3ccc(Cl)cc3)C(C)C(=NC(=O)c3cnccn3)C2C)cc(OC)c1OC` (stereo not drawn): the growth was 108% (inactive).

On to `COc1ccc2c(c1)C(=O)/C(=C/c1ccc([N+](=O)[O-])s1)O2`, for which the growth is -70.4% (active).

Take `COc1cc(C(=O)/C=C/c2cccnc2Nc2ccccc2)cc(OC)c1OC`: the growth is -23.3% (active).

As for `CCCCn1c(Cc2ccc(Cl)cc2)nc2cc(OC)c(OC)cc2c1=O`, the growth was 74.1% (inactive).

Take `OCCOc1c(Cl)cc(Cl)cc1Cl`: the growth is 103% (inactive).

`COc1ccc2nc3cc(Cl)ccc3c(N3CCN(c4ccnc(Nc5ccc(F)cc5)n4)CC3)c2c1`: the growth is 74.5% (inactive).

On to `COc1ccc(-c2cc(Cc3cccs3)c(=O)n(Cn3ccc4ccccc43)n2)cc1`, for which the growth is 90.8% (inactive).

Take `CCc1[nH]nc(-c2ccc(OC)cc2)c1-c1ccccc1OCCN(CC)CC`: the growth is 101% (inactive).

Regarding `COc1ccc(-c2cc(C(=O)Nc3nc4cc(C)c(C)cc4s3)nc3cc(-c4ccccc4)nn23)cc1OC`, the growth was 96.8% (inactive).

Take `Nc1ccc2c3c(cccc13)-c1ccccc1-2`: the growth is 96.5% (inactive).

With `COc1cccc(-c2nnc(N)o2)c1`, the growth was 105% (inactive).

Regarding `COc1cc2c(cc1OCCCOc1ccc(-c3cc4ccccc4c4ccccc34)cc1)N=C[C@@H]1CCCN1C2=O`, the growth was -30.8% (active).

The values are drawn from PubChem BioAssay (NCI).
